Pf growth 48h – Primary qHTS for delayed death inhibitors of the malarial parasite plastid, 48 hour incubation | P. falciparum luciferase growth in erythrocytes, 48 h | Potency, µM (highest dose often 28.7 µM), without a hit: top-dose activity change, negative = inhibition, actives largely listed as inhibitors | hit rate 5.9% among 310,000 | AID 504832, 2011; also: potency is read from the fitted curve at half-maximal effect
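Compounds are pin-transferred into medium, infected erythrocytes (2% hematocrit, 0.1% parasitemia final) are added, and plates sit one parasite generation at 37 C in 5% CO2. Detection reagent is then added and luminescence measured.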
HCMV antiviral – qHTS Assay for inhibitors of the human cytomegalovirus (HCMV); HFF cells, HCMV-luciferase reporter, 72 h; stronger effect = lower value; activity change, negative = inhibition, % at 57.5 µM; hit rate 4.5% among 410,000; in the data active = activity change below about -60%; inconclusive = no clear call, values can overlap the other calls; inactive = above about -39%
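Two compound doses tested in HFFs infected with HCMV-luciferase, MOI 1 PFU/cell, 72 h at 37C. Lysate luminescence read with OneGlo; data normalized against buffer-only and 10uM Salinomycin inhibitor controls.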
HCV inhibitor – qHTS Assay for Inhibitors of Hepatitis C Virus (HCV) | hit rate 3.4% among 340,000 | AID 651820, 2012 | Huh7.5.1 HCVcc-Cre infection, luciferase reporter, 44 h | Potency, µM (doses to about 41.8 µM), for the others: top-dose activity change, negative = inhibition, actives largely listed as inhibitors; also: potency is read from the fitted curve at half-maximal effect
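Infectious HCV cell culture screen: compound-treated cells (1,000/well, pre-plated 4 h) are infected with HCVcc-Cre at roughly 0.5 moi and grown 44 h. Infection is quantified by luciferase signal after 15 min substrate incubation at room temperature.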
Pf growth 96h – Primary qHTS for delayed death inhibitors of the malarial parasite plastid, 96 hour incubation; P. falciparum luciferase reporter growth, 96 h; Potency, µM (titrated, usually from 28.7 µM), for the others: top-dose activity change, negative = inhibition, usual class: inhibitors; hit rate 6.9% among 320,000; also: potency is read from the fitted curve at half-maximal effect
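Parasite growth measured via integrated firefly luciferase reporter in P. falciparum. Infected erythrocytes at 2% hematocrit, 0.05% parasitemia final were treated 96 hours at 37 C under 5% CO2, and luminescence was read.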
* = called active by the depositor; ! = a repeat was not active. In the library only some 13% were active in any assay of this set; here they are far more common. Unless noted, calls follow the shape of the dose curve; as a rule, active = well fitted inhibition curve with a large enough effect; inconclusive = small, poorly fitted or top-dose-only effect, or another doubt; inactive = no such curve, though single readings can be large or run the other way. % is scaled to controls: 0 for no effect and ±100 for the full control effect.

Results for CCCn1c(SC(C)C(=O)NCC2CCCO2)nc2sc3c(c2c1=O)CCC3 (centres undefined) ?
Pf growth 48h: 13µM*; HCMV antiviral: -36; HCV inhibitor: -37%; Pf growth 96h: inconclusive

Results for CCOc1ccc(N(C)S(=O)(=O)c2ccc(-c3ccc(=O)[nH]n3)s2)cc1 ?
Pf growth 48h: -9%; HCMV antiviral: 0; HCV inhibitor: 21%; Pf growth 96h: 12µM*

Results for Cc1csc(-c2nc3ccccc3n2C(C(=O)NC(C)(C)C)c2cc3ccccc3o2)c1 (centres undefined) ?
HCMV antiviral: 126

How did Cc1n[nH]c(C)c1S(=O)(=O)N1CCCC(C(=O)NCc2cccs2)C1 (centres undefined) do in these assays?
HCMV antiviral: -6; HCV inhibitor: 10%; Pf growth 96h: 28%

How did COC(=O)c1sc(-c2ccccc2)cc1NC(=O)c1ccccc1 do in these assays?
Pf growth 48h: 26%; HCMV antiviral: inconclusive; HCV inhibitor: 5%; Pf growth 96h: 33%

Results for COc1ccc2c(CNCc3ccco3)c(C(=O)O)n(Cc3cccc(F)c3)c2c1 ?
HCMV antiviral: -1

Results for COc1ccc(C(=O)Nc2ccc3c(c2)CCCN3C(=O)c2cccs2)c(OC)c1 ?
Pf growth 48h: inconclusive; HCMV antiviral: inconclusive; HCV inhibitor: -18%; Pf growth 96h: 15µM*

How did O=C(Nc1nc(-c2ccc3c(c2)OCCO3)cs1)c1ccc(S(=O)(=O)N2CCCCC2)cc1 do in these assays?
Pf growth 48h: 12µM*; HCMV antiviral: -100*; HCV inhibitor: inconclusive; Pf growth 96h: inconclusive

Results for Cc1cc(C)c(NC(=O)C2CCN(C(=O)N3CCOc4ccccc43)CC2)c(C)c1 ?
HCMV antiviral: -16

Results for COc1ccc(C)cc1S(=O)(=O)Nc1cc2c3c(c1)C(C)C(=O)N3CCC2 (centres undefined) ?
Pf growth 48h: inconclusive; HCMV antiviral: -1; HCV inhibitor: 8%; Pf growth 96h: inconclusive

What do the screens show for `OCC1OC(Oc2c[nH]c3ccccc23)C(O)C(O)C1O` (centres undefined)?
Pf growth 48h: inconclusive; HCMV antiviral: -98*; HCV inhibitor: 18%; Pf growth 96h: 15%

What do the screens show for `Cc1cc(NC(=O)CSc2nnc(Cc3ccccc3)n2C)no1`?
Pf growth 48h: -11%; HCMV antiviral: 15; HCV inhibitor: -3%; Pf growth 96h: inactive

What do the screens show for `CCCNC(=O)c1oc2ccc3c(c2c1C)C=CC(C)(C)O3`?
Pf growth 48h: 43%; HCMV antiviral: -61*; HCV inhibitor: inconclusive; Pf growth 96h: 42%

Results for COc1ccc(N2CCN(S(=O)(=O)c3cccc4cccnc34)CC2)cc1 ?
HCMV antiviral: 92; HCV inhibitor: 1%; Pf growth 96h: -38%

What do the screens show for `Cc1ccsc1/C=C1\SC(=S)N(CC2CCCO2)C1=O` (centres undefined)?
Pf growth 48h: 27%; HCMV antiviral: inconclusive; HCV inhibitor: inconclusive; Pf growth 96h: 1.3µM*

Results for Cc1ccc(CN2CCN(Cc3ccon3)CC2CCO)cc1 (centres undefined) ?
Pf growth 48h: -2%; HCMV antiviral: -26; HCV inhibitor: 12%; Pf growth 96h: 10µM*

Results for CCC1CCCCN1c1nc2c(C=O)c(C)nn2c2ccccc12 (centres undefined) ?
Pf growth 48h: inconclusive; HCMV antiviral: -64*; HCV inhibitor: 10µM*; Pf growth 96h: inconclusive

What do the screens show for `CC(=O)Nc1ccc(NC(=O)C(c2ccccc2)N2Cc3ccccc3C2=O)cc1` (centres undefined)?
HCMV antiviral: 4

How did CCN1C(=NCCN2CCOCC2)N[C@@H](c2ccccc2)C(C(=O)OC)=C1C do in these assays?
Pf growth 48h: 3%; HCMV antiviral: inconclusive; HCV inhibitor: 25%; Pf growth 96h: 1.1µM*!

What do the screens show for `O=C(Oc1c(-c2ccccc2Cl)oc2ccccc2c1=O)c1ccc(Cl)cc1`?
Pf growth 48h: 0%; HCMV antiviral: 8; HCV inhibitor: 2%; Pf growth 96h: 34%

Results for CCc1ccccc1NC(=O)c1sc2nc3n(c(=O)c2c1C)CCC3 ?
HCMV antiviral: 6

How did CCN(CC(=O)Nc1ccccc1SC)Cc1nc2ccccc2c(=O)[nH]1 do in these assays?
Pf growth 48h: 55%; HCMV antiviral: 19; HCV inhibitor: 11µM*; Pf growth 96h: -16%

What do the screens show for `Cc1cccc(CN2CCC(C(=O)Nc3ccc(Oc4cccnc4)cc3)CC2)c1`?
Pf growth 48h: 13µM*; HCMV antiviral: -25; HCV inhibitor: inconclusive; Pf growth 96h: 14%

What do the screens show for `Cc1cccc(CN2CCSCCS2(=O)=O)c1`?
HCMV antiviral: -2

Results for CCOC(=O)CC(NC(=O)c1ccco1)c1ccc(C)cc1 (centres undefined) ?
Pf growth 48h: 3%; HCMV antiviral: -3; HCV inhibitor: -6%; Pf growth 96h: 6.6µM*

Results for O=C(NCCCN1CCN(c2ccc(F)cc2)CC1)Nc1ccccc1Cl ?
HCMV antiviral: -15

What do the screens show for `Cn1nnc(NC(=O)c2ccccc2F)n1`?
Pf growth 48h: 24%; HCMV antiviral: -11; HCV inhibitor: 17%; Pf growth 96h: -9%

How did O=C(COC(=O)c1ccccc1C(=O)c1ccc(Cl)c([N+](=O)[O-])c1)NC1CC1 do in these assays?
Pf growth 48h: -2%; HCMV antiviral: -99*; HCV inhibitor: 11µM*; Pf growth 96h: 2%

How did O=C(NCc1ccco1)c1nc2c(nnn2Cc2ccccc2Cl)c(=O)[nH]1 do in these assays?
Pf growth 48h: 9.3µM*; HCMV antiviral: -98*; HCV inhibitor: inconclusive; Pf growth 96h: 0%

How did CCCCN(C)CCCNC(=O)Cn1nc(CC)n2c(cc3sc(C)cc32)c1=O do in these assays?
HCMV antiviral: -17

Results for Cc1ccc2oc(-c3cccc(NC(=O)c4sc5c([N+](=O)[O-])cccc5c4Cl)c3)nc2c1 ?
HCMV antiviral: 24

What do the screens show for `COc1cccc(Cn2c3ccc(NC(=O)CCc4ccc(F)cc4)cc3c(=O)n2C)c1`?
HCMV antiviral: -85*

How did O=C(NCC(c1ccccc1)c1ccccc1)c1nn(-c2ccccc2Cl)nc1CO do in these assays?
HCMV antiviral: -92*

How did COc1ccc(NC(=O)c2c(C)nn(-c3ccccc3)c2Cl)cc1 do in these assays?
Pf growth 48h: inconclusive; HCMV antiviral: 38; HCV inhibitor: -19%; Pf growth 96h: 199%

Results for COc1ccc(N(C(=O)CNC(=O)c2cccs2)C(C(=O)NCC2CCCO2)c2ccccc2)c(OC)c1 (centres undefined) ?
Pf growth 48h: inconclusive; HCMV antiviral: -14; HCV inhibitor: -2%; Pf growth 96h: -19%

Screens: PubChem BioAssay, National Center for Advancing Translational Sciences (NCATS)
